Activation data for 44 compounds are collected here from PubChem BioAssay AID624414 (National Center for Advancing Translational Sciences (NCATS), 2012).

Hit rate of the full screen: of about 410,000 compounds, about 480 (0.12%) were called active. What follows is part of a selection rich in actives, with near analogues and random picks from the rest. Unmarked numbers belong to inactive results. No stated cut-off is given here; in the data, active means activation above about 50%; inconclusive means mostly about 30% to 49%; inactive means weaker than that.

Mucolipin-1 (Homo sapiens), sequence (Q9GZU1 whole entry, looked up, the tested form may be a part): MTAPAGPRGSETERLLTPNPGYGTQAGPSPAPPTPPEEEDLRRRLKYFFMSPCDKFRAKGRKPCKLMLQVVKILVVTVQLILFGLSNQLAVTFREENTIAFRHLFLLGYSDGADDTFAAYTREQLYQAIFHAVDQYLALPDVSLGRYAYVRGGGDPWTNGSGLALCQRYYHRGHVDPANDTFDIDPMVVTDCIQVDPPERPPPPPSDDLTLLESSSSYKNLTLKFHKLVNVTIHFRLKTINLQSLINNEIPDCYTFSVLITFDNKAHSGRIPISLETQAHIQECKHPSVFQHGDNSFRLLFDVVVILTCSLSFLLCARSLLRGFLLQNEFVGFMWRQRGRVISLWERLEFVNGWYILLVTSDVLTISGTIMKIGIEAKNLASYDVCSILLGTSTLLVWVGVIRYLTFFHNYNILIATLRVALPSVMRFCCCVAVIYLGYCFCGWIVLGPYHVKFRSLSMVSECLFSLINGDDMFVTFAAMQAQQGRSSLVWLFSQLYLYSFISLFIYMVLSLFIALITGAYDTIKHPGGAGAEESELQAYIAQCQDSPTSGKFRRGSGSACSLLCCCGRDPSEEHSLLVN

This experiment concerns the target Mucolipin-1 (Homo sapiens) (UniProt Q9GZU1). As to the kind of experiment: qHTS for Agonists of the Human Mucolipin Transient Receptor Potential 1 (TRPML1). Further: 0% is about no effect. The note with it: TRPML1-expressing cells, Ca2+ dye fluorescence, FDSS; hits give high values. The source says:
Mutations of human Mucolipin transient receptor potential 1 (TRPML1) cause type IV mucolipidosis (ML4), a devastating neurodegenerative disease in young children. […] Currently, there is no treatment for ML4. […] Under physiological conditions, TRPMLs regulate membrane trafficking by transducing information about PI(3,5)P2 levels into changes in juxtaorganellar Ca2+, thereby triggering membrane fusion/fission events in the late endocytic pathways (endolysosomal trafficking). In addition, TRPML1 mediates release of Fe2+ from late endosomes and lysosomes, which is essential for cellular iron metabolism. Thus, impaired ion (Ca2+ and Fe2+) homeostasis underlies lysosomal dysfunction and ML4 phenotypes. In ML4 cells, the problem is twofold. First, defective Ca2+-dependent membrane trafficking due to TRPML1-deficiency causes accumulation of lipids and other bio-materials in the lysosome. The second strike comes from the lysosomal iron overload (due to impairment of TRPML1's Fe2+ conductivity), which converts the accumulated materials into the nondegradable (resistant to lysosomal degradation) lipofuscin (also called aging pigment) in the lysosome. Lipofuscin accumulation dramatically compromises the functions of lysosomes.
Niemann-Pick type C (NPC) disease is another lysosome storage disease (LSD) with severe neurodegeneration during the childhood. Currently, there is no cure for NPC. […] Thus, TRPML1 is likely to be an essential regulator of lysosome ion homeostasis. We specifically hypothesize that stimulating TRPML1's Fe2+/Ca2+ channel activity in the lysosome using synthetic agonists can alleviate neurodegeneration associated with ML4 or NPC.
To this end, a high throughput screen was developed in a miniaturized format to screen against the Molecular Libraries Small Molecule Repository (MLSMR) to find small molecules that act either as inhibitors or agonist against the TRPML1 channel.
NIH Chemical Genomics Center [NCGC]
NIH Molecular Libraries Probe Centers Network [MLPCN]
Assay Submitter (PI): Haoxing Xu, University of Michigan Ann Arbor
TRPML1-DL cells are dissociated from flasks, counted and, brought up to a density of 500,000 cells per mL of media containing a 1X Tet inducer. Using a Multidrop Combi, 3uL of this cell solution is dispensed to each well of a 1536 TC treated, black, clear bottom hi base plate for a final cell density of 1,500 cells per well. The assay plates are incubated overnight (approximately 16 hours) at 37 degrees C and 5% CO2. Using a Multidrop Combi, 2uL of ABD Ca8 no wash dye plus quencher is added to each well. The assay plates incubate at room temperature in the dark for 45-90 minutes. The assay plate is read on the FDSS using the following protocol: 10 second baseline read, 23nL of compounds and controls are added using 1536 pintool, agonist read for 110 seconds, 1 uL EC80 addition (4uM final 54-4 diluted in media), antagonist read for 110 seconds.
As for `C(=Nc1ccc(/C=C/c2ccnc3ccccc23)cc1)c1cc2c3c(c1)CCCN3CCC2`, the activation was 1.62%. Consider `CCC(=O)N1CCc2cc(Br)cc(S(=O)(=O)CCC(=O)NCCc3ccc(OC)c(OC)c3)c21`, for which the activation is -0.301%. Take `CC(C)(C(=O)NO)c1ccccc1`: the activation is -0.108%. For the compound `CCC(C(=O)Nc1cccc(Cl)c1C)n1nc(-c2ccc(C)cc2)ccc1=O` (centres undefined), the activation is 3.09%. For the compound `O=C(Nc1ccc2nc(SCC(=O)N3CCCc4ccccc43)sc2c1)c1ccc(Cl)cc1`, the activation was 1.16%. In the case of `COc1ccc(CCNc2nc(-c3ccc(Cl)cc3)cc(C(F)(F)F)n2)cc1OC`, the activation is -0.222%. For the compound `CCN(CC)c1ccc(C2C(C(N)=O)=C(C)Nc3nc(SCc4ccccc4)nn32)cc1` (centres undefined), the activation is -0.404%. `CSc1n[nH]c(-c2ccco2)n1`: the activation was -0.16%.

As for `CCN1/C(=C/c2ccc3ccc(C)cc3[n+]2CC)Sc2ccccc21`, the activation is 70.1% (active). In the case of `COc1cc2nc(N3CCCN(C)CC3)nc(NC(C)C)c2cc1OC`, the activation was -0.755%. With `Cc1cc(C)c(/C=C2\C(=O)Nc3ccccc32)[nH]1`, the activation was 92% (active). On to `CCOC1=C2CN(S(=O)(=O)c3ccc(C)cc3)[C@H](c3cccs3)C[C@H]2[C@H]2C(=O)N(c3ccccc3)C(=O)[C@H]2C1`, for which the activation was 64.2% (active). Regarding `O=C(COc1ccccc1C(=O)Nc1ccccc1)Nc1cccc(F)c1`, the activation is -0.0642%. On to `CC(C(=O)N1CCc2ccccc21)N(C)CC(=O)Nc1ccc(F)cc1` (centres undefined), for which the activation is 51.7% (active). In the case of `O=C(CSc1ncc(-c2ccccc2)[nH]1)Nc1ccc(F)cc1F` it was 2.97%. Regarding `CN1CCN(/[N+]([O-])=N/Oc2ccc([N+](=O)[O-])cc2[N+](=O)[O-])CC1`, the activation was 1.19%. Turning to `COc1cc2[nH]c(C)c(CCN3CCN(c4ccccc4)CC3)c2cc1OC`, the activation was -0.545%. In the case of `Cc1cccc(N2CCN(C(c3ccc(N(C)C)cc3)c3nnnn3C(C)(C)C)CC2)c1C` (centres undefined) it was -0.374%; in that of `CC(OC(=O)Cc1ccc(F)cc1)C(=O)N1CCc2ccccc21` (centres undefined), 1.15%; in that of `CNCCCOc1cc2nc(N3CCCN(C)CC3)nc(NC3CCN(C)CC3)c2cc1OC`, -0.513%. On to `CCCc1cc(=O)n2[nH]c(NCc3ccc(CC)cc3)nc2n1`, for which the activation is -0.211%. In the case of `CCCCCCCNc1ccc(/C=C/c2ccnc3ccccc23)cc1`, the activation was 6.43%. Regarding `CN(CCC#N)c1ccc(C=O)cc1`, the activation was -0.222%. With `Cc1ccc(CNC(=O)c2cccc3c2C(=O)c2ccc(N4CCC(C)CC4)cc2S3(=O)=O)cc1`, the activation was 66.9% (active). On to `COc1ccc(CNc2nc(-c3ccc(Cl)cc3)nn2S(=O)(=O)c2ccc(C)cc2)cc1`, for which the activation was 3.68%. Turning to `COc1ccc(-c2cc(C(=O)Nc3sc4c(c3C(N)=O)CCCC4)no2)cc1`, the activation is 0.03%.

In the case of `CN(C)c1ccc(/C=C/c2sc3ccccc3[n+]2CCCCBr)cc1`, the activation is 6.96%.

`Cc1ccc(Cn2cnc3c(cnn3C(C)(C)C)c2=O)c(F)c1`: the activation was 1.07%. The value for `CCOC(=O)N1CCC(NC(=O)c2cnn(-c3cccc(C)c3)c2C2CCN(C(=O)OC(C)(C)C)CC2)CC1` was 0.0606%. The value for `CC(C)OCCCn1c(SCC(=O)c2ccccc2)nc2c(sc3ccccc32)c1=O` was 0.121%; that for `COc1ccccc1C(c1nnnn1CC1CCCO1)N1CCN(c2ccccc2)CC1` (centres undefined) was 1.14%; that for `O=C1c2ccccc2S(=O)(=O)c2cc(N3CCN(c4ccccn4)CC3)ccc21` was -0.448%. On to `OC(CBr)C[n+]1cccc2cc(Br)ccc21` (centres undefined), for which the activation was 1.14%.

As to `Cc1cccc(CN2Cc3cccc4c3[C@H](C=CC4)CC2=S)c1`, the activation is -0.678%. In the case of `CCN(CC)CCCC(C)n1c2nc(=O)[nH]c(=O)c-2nc2cc(Cl)ccc21` (centres undefined) it was 82.9% (active); in that of `CN(CC(=O)Nc1ccc(C(N)=O)cc1)S(=O)(=O)c1ccc2c(c1)OCCO2`, 0.311%; in that of `COc1ccccc1CN1CCC(CNC(=O)c2cnn(-c3cccc(Cl)c3)c2C2CCN(C(=O)OC(C)(C)C)CC2)CC1`, 1.58%.

Turning to `CN(C)c1ccc(/C=N\Nc2ccc([N+](=O)[O-])cc2[N+](=O)[O-])cc1Cl`, the activation is -0.0634%. As for `Cc1ccc(Cl)cc1N(C)C(=O)C1CCCN(c2ncnc3onc(-c4ccc(F)cc4)c23)C1` (centres undefined), the activation is 0.938%. In the case of `COc1ccc(NC(=O)c2sc3nc(C)nc(N4CCN(c5ccccn5)CC4)c3c2C)c(OC)c1` it was 105% (active). In the case of `Cc1ccc(C=O)cc1Cl` it was -0.475%. Turning to `COc1cccc(-c2nnc3n(CCc4ccccc4)c(=O)c4ccccc4n23)c1O`, the activation was 1.15%. For `CN(C(=N)N)c1ccc(/C=C2\C=Cc3ccccc32)cc1`, the activation is -0.285%. In the case of `CC(=O)Nc1ccc(S(=O)(=O)N2N=NC3C2C2CC4C3(CN(C(=O)OC(C)(C)C)S4(=O)=O)O2)cc1` (centres undefined), the activation is 0.118%.
